Compound activity as filed in PubChem BioAssay.
Only some compounds are listed: those with a hit (about 2.2% of all), similar ones and a draw of the others.
Myeloid diff MLP: compounds promoting myeloid differentiation | calls only at 10 µM | ER-HoxA9 myeloid progenitors, lysozyme-GFP differentiation, flow cytometry | AID 624256 | 1% of 360,000 active;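 active = normalized GFP-positive differentiation at or above the plate's own cutoff, the solvent-only control mean plus 3 SD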;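 also: cells exposed to compound for four days before flow analysis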
RTF Ca sens act: increases calcium sensitivity of human cardiac regulated thin filaments; P19429+P45379; activation, % at 7.2 µM; IANBD-labeled TnC RTF fluorescence at EC20 calcium; 0% EC20 calcium, 100% full calcium; 0.24% of 340,000 active;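 active = activation above the mean over all tested compounds plus 3 SD, cut at about 30% in these data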;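 also: rise in fluorescence read as greater calcium sensitivity of cardiac thin filaments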
Cardiac RTF inh: cardiac RTF calcium desensitization | 0.12% of 340,000 active | P19429+P45379 | inhibition, % at 7.15 µM | IANBD-labeled cardiac RTF, Ca2+ fluorescence;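 active = inhibition above the mean inhibition of all tested compounds plus 3 SD, cut at about 17% in these data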;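 also: assay run at fixed EC70 calcium of 1.6 mM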
CRFBP-R2 block: blocks CRF-induced signaling of the CRF-BP/CRF-R2 complex. AID 588475. HEK293 CRF-R2/CRF-BP, CRF-induced calcium fluorescence. 0.59% of 350,000 active. inhibition, % at 11.8 µM;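 active = inhibition of the ligand-induced calcium signal above about 50% at the single tested concentration, limit read from the data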
CRFBP-R2 agonist: agonists of human CRF-binding protein/CRF-R2 receptor complex; 0.46% of 350,000 active; HEK293 CRF-R2/CRF-BP, calcium dye fluorescence (FLIPR); percent of saturating CRF peptide response; activation, % at 13.2 µM;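 active = activation of at least 50%, plus an integration ratio under a set limit after plate pattern correction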;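 also: plate controls were neutral control wells without compound for no effect and CRF at EC100 for full effect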
An asterisk follows results filed as active; i = inactive; u = inconclusive; x = no result given; + = active, no number.

SMILES	Myeloid diff MLP	RTF Ca sens act	Cardiac RTF inh	CRFBP-R2 block	CRFBP-R2 agonist
COC(=O)CN1C(=O)S/C(=C/c2ccc(N3CCCCC3)o2)C1=O	i	322.4*	-291.4	-29.6	56.5*
Cc1ccc(CNC(=O)c2cccc3c2C(=O)c2ccc(N4CCCCC4)cc2S3(=O)=O)cc1	i	65.3*	-84.3	-18.5	57.2*
COc1ccc(NC(=O)c2ccc3c(c2)OCO3)cc1	i	3.3	1.4	2.5	-0.1
COc1ccc(-n2cc(CNCc3cccnc3)c(-c3cccc(F)c3)n2)cc1	i	2.2	11.7	-7.2	-0.3
CN1/C(=C\C(=O)CN2C(=O)NC3(CCCCCC3)C2=O)C(C)(C)c2ccccc21	+	-6.3	-11.8	-50.1	3.4
Cn1c(=O)c(NCCc2ccccc2)c2c3c(cccc31)C(=O)c1ccccc1-2	+	+	i	-206.5	273.4
Cc1nc(-c2ccc(F)cc2)c(CC(=O)N2CCN(S(=O)(=O)c3cccc([N+](=O)[O-])c3)CC2)s1	+	3.5	-3.0	-23.0	0.2
CCCCCCSc1cccc(-c2nc3cc(C)ccn3c2NC2CCCCC2)c1	i	-2.6	-1.0	6.3	2.2
Cc1cc2c(cc1C)NC(CC(=O)NCc1ccccc1)C(=O)N2 (stereo not drawn)	+	2.9	-9.6	1.0	2.2
CN(C)c1ccc(NC(=O)CSc2n[nH]c(-c3ccncc3)n2)cc1	i	-2.7	1.2	-0.6	1.3
O=C(Nc1cc(C(F)(F)F)cc(C(F)(F)F)c1)Nc1cnn(-c2ccc([N+](=O)[O-])cc2)c1C(F)(F)F	i	-4.0	-2.2	-29.3	58.2*
COc1ccc(NC(=O)COC(=O)C2CC(=O)N(CCc3ccc(OC)c(OC)c3)C2)cc1Cl (stereo not drawn)	i	2.5	-6.9	0.6	-0.9
Cc1oc(-c2ccc(Cl)cc2)nc1CN1CCC(C(=O)N2CCN(Cc3ccccc3)CC2)CC1	u	11.1	-1.4	11.8	1.0
COc1ccc(NC(=O)c2sc3nc(Cc4ccccc4)cc(C(F)(F)F)c3c2N)cc1OC	i	11.8	-8.5	-36.3	4.9
O=[N+]([O-])c1ccc(N/N=C/c2c[nH]c3ccccc23)c(S(=O)(=O)Nc2ccc(Cl)cc2)c1	+	5.4	-7.2	-189.6	93.8*
C=CCNC(=S)NS(=O)(=O)c1cccs1	i	7.0	1.7	0.5	0.6
O=[N+]([O-])c1ccc(N2CCOCC2)cc1NCc1ccccc1	i	-3.6	-7.2	63.8*	-1.4
Cc1cccc(N(CC(=O)NC2CCCC2)C(=O)CNC(=O)c2ccco2)c1C	i	1.0	-4.7	-2.2	-0.1
C#CCOCCOCCOCCNc1nc(N2CCN(C(=O)CCCCCCCCCCNC(=O)[C@@H](CCC(=O)O)n3cc(CCCCCN)nn3)CC2)nc(N2CCN(C(=O)CCCCCCCCCCNC(=O)[C@H](CCCCN)n3cc(C[C@@H](C)CC)nn3)CC2)n1	i	4.5	4.8	-188.6	148.9*
CCCOc1ccc(OC(=O)Cc2ccc(OC)c(S(=O)(=O)N3CCOCC3)c2)cc1	+	-5.0	-1.1	-0.1	-0.4
CN1C(=O)/C(=C/c2ccc(O)c([N+](=O)[O-])c2)NC1=S	i	1.8	-4.5	-0.6	-2.4
COc1ccc(-c2cnc3c(c2)C(=O)N([C@H](C)CO)C[C@H](C)[C@H](CN(C)C(=O)Cc2cccnc2)O3)cc1	i	x	x	-5.2	1.1
CC(C)c1ccc2[nH]c3nc(SCC(=O)NC4CC4)nnc3c2c1	+	-3.8	3.2	-20.1	-1.0
CCN(CC)CCOC(=O)C(Cc1ccco1)Cc1cccc2ccccc12 (stereo not drawn)	i	3.1	-3.5	52.4*	-0.9
O=C(NN=C1CCCCCC1)c1ccc2c(c1)OCO2	i	11.4	-4.6	12.2	0.8
SMILES	Myeloid diff MLP	RTF Ca sens act	Cardiac RTF inh	CRFBP-R2 block	CRFBP-R2 agonist
Cc1ccc(S(=O)(=O)N2CCCCC2)cc1NC(=O)c1cc(F)c(F)c(F)c1F	i	1.4	-4.2	4.4	2.0
CCC(C(=O)NC1CCCCCC1)n1nc(C)c2c(C)n(-c3ccccc3)nc2c1=O (stereo not drawn)	i	-3.2	1.1	10.7	-0.6
Cc1ccc(S(=O)(=O)N2[C@@H](c3ccc(F)cc3)C(C(=O)O)=C[C@H]2CC2CCCC2)cc1	i	1.9	-4.4	12.6	5.9
COc1ccccc1-c1noc2c1C(=O)NCC2	i	x	x	-19.7	-0.2
Cc1noc(C)c1COc1ccc(C(=O)N2CCN(S(=O)(=O)c3ccc(F)cc3)CC2)cc1	i	-1.3	4.6	-4.7	-1.3
CCCNC(=O)C1CCN(S(=O)(=O)c2ccc(Br)cc2)CC1	i	-2.6	-2.8	2.7	-5.3
O=C(OCC(=O)N1N=C(c2ccc(Cl)cc2)CC1c1ccco1)c1ccccc1O (stereo not drawn)	i	-3.7	1.3	-8.3	0.5
O=C(Nc1ncc(S(=O)(=O)c2ccc([N+](=O)[O-])cc2)s1)c1cccc2ccccc12	i	2.4	-7.6	-70.5	112.4*
CC[C@H]1OC(=O)[C@H](C)[C@@H](O[C@H]2C[C@@](C)(OC)[C@@H](O)[C@H](C)O2)[C@H](C)[C@@H](O[C@@H]2O[C@H](C)C[C@H](N(C)C)[C@H]2O)[C@](C)(O)C[C@@H](C)C(=O)[C@H](C)[C@@H](O)[C@]1(C)O	i	-4.7	5.9	-7.1	10.8
Cc1ccc(-n2[nH]c(C)c(/C=N/Nc3ccc([N+](=O)[O-])cc3[N+](=O)[O-])c2=O)cc1	i	-1.8	9.9	112.4*	28.5
